Screening data as filed in PubChem.
Shown are actives, neighbours in structure and some others; about 3.3% of the full set was active somewhere.
SUMO HTRF inh = blocks human SUMOylation mediated by UBC9 | 290,000 tested, 0.36% active | inhibition, % at 35 µM | HTRF SUMOylation assay, SAE1/SAE2 + UBC9, in vitro; in the data active = inhibition above about 50%, passing the limit was not always enough
Target sequence (P63279 whole entry, looked up): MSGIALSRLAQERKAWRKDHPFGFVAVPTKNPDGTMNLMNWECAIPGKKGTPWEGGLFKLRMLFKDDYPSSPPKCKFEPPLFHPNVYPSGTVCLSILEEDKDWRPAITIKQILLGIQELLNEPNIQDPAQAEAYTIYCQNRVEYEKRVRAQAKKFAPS
HGIII-sPLA2 inh = Inhibits HGIII-sPLA2 liposome hydrolysis, primary screen; 370,000 tested, 0.56% active; QFRET BODIPY PC-A2 liposome hydrolysis, fluorescence; Q9NZ20; AID 743126; inhibition, % at 12.2 µM;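 active = inhibition above mean plus 3 SD of compounds lying within the high and low control bounds, cut at about 19% in these data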
GRIN3A LBD mod = NR3A (human) ligand-binding domain modulation. NR3A LBD differential scanning fluorimetry, Tm shift; 0% = protein alone, 100% = glycine-bound protein. Tm shift relative to glycine control, % at 25 µM. 340,000 tested, 2.5% active. AID 1259313;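 active = melting temperature shift of at least 10% of the positive control shift, at one fixed dose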
UBC13 inh = human UBC13 polyubiquitination inhibition; P61088; inhibition, % at 20 µM; 330,000 tested, 0.47% active; UBC13 polyubiquitin chain formation, TR-FRET; in the data active = inhibition above about 45%, passing the limit was not always enough
Target sequence (P61088 whole entry, looked up): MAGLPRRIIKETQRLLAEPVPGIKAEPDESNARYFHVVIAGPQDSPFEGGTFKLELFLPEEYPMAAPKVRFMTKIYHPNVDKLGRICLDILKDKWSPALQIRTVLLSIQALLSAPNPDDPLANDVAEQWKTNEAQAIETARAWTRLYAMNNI
Large screens that a line does not name were inactive; ! = a repeat was not active.

CC[C@H]1/C(=C/c2ccccc2)N2C(=O)C[C@H](c3ccccc3)N=C2N1C	none (no result: SUMO HTRF inh, GRIN3A LBD mod, UBC13 inh)
CC(=O)Nc1ccc(/C=C/c2nc(-c3ccccc3O)n[nH]2)cc1	GRIN3A LBD mod 21
O=[N+]([O-])c1ccc(N/N=C\c2ccccc2OCc2ccccc2)cc1	GRIN3A LBD mod 20
C/C(=N\Nc1ccc([N+](=O)[O-])cc1)c1ccc2c(c1)OCO2	GRIN3A LBD mod 23
CCOc1cc(N2CCOCC2)c(OCC)cc1NC(=O)COC(=O)C1CCCN1S(=O)(=O)c1ccccc1F (configuration not stated)	GRIN3A LBD mod 26 (no result: SUMO HTRF inh)
Nc1ccc2c(c1)C/C(=C/c1ccco1)C2=O	SUMO HTRF inh 85, HGIII-sPLA2 inh 22
O=C(Nc1cccc([N+](=O)[O-])c1)Nc1cccc([N+](=O)[O-])c1	GRIN3A LBD mod 26
Fc1cccc(Nc2ncnc3c2cnn3-c2ccccc2)c1	GRIN3A LBD mod 28
CCOC(=O)CC(=O)CSc1nc(C)cc(C)c1C#N	none
CCCCOCCCNC(=O)C[C@@H]1C(=O)N2CCCC3=C2[C@@]1(C(=O)OCC)CCC3	none (no result: SUMO HTRF inh, GRIN3A LBD mod, UBC13 inh)
Oc1ccc(/C=N/n2c3ccccc3c3ccccc32)cc1	GRIN3A LBD mod 15.6
Cc1ccc(S(=O)(=O)Nc2ccc(-c3nc4ccc(C)cc4s3)cc2)cc1	GRIN3A LBD mod 16
Cc1nc(Nc2ccc(S(N)(=O)=O)cc2)sc1-c1ccccc1	GRIN3A LBD mod 16.4
N#CCc1ccc(NC(=O)c2ccc(CN3CCc4ccccc4C3)cc2)cc1	none
CCOc1ccc(C(=O)OCC(=O)NCCNC(=O)COC(=O)c2ccc(OCC)cc2)cc1	GRIN3A LBD mod 14
Cc1ccc(-c2csc(NC(=S)NC(=O)/C=C/c3ccco3)n2)cc1	GRIN3A LBD mod 17
Cc1nc2ccc(NC(=O)c3cc(Cl)ccc3F)cc2c(=O)[nH]1	none (no result: SUMO HTRF inh, GRIN3A LBD mod, UBC13 inh)
C=CCC[C@H](Cc1ccc(F)cc1)C(=O)OC[C@@H](NC(=O)[C@@H](CC=C)CC(=O)N[C@@H](CO)Cc1ccccc1)C(C)(C)C	GRIN3A LBD mod 31.0 (no result: SUMO HTRF inh)
Cc1ccc(O)c(-c2cc(-c3ccccc3F)[nH]n2)c1	none
COc1ccc(CNC(=O)COc2ccc(S(=O)(=O)NC(C)C)cc2)cc1	none
CCNC(=O)N(C)[C@H]1C[C@H]2c3[nH]c4cccc(-c5cccc(F)c5)c4c3CCN2C(=O)[C@H]1[C@H](C)O	none (no result: SUMO HTRF inh, GRIN3A LBD mod, UBC13 inh)
CC(=O)Nc1cccc(NC(=O)c2cccc(-c3ccc(O)cc3)c2)c1	GRIN3A LBD mod 10
CN(C)CC(=O)N[C@H]1C[C@@H]2O[C@@H](CO)CC[C@@H]2O[C@@H]1CCc1ccc(-c2ccc(F)cc2)cc1	none (no result: SUMO HTRF inh, GRIN3A LBD mod, UBC13 inh)
Cc1ccc(Cn2c(SCCN3CCCCC3)nc3c2c(=O)[nH]c(=O)n3C)cc1	none
O=[N+]([O-])c1nn(-c2ccc3c(c2)OCCO3)n(O)c1=NCc1ccc(F)cc1	GRIN3A LBD mod 13
O=C(OCc1cn(Cc2ccccc2Cl)nn1)N1CCOCC1	none (no result: SUMO HTRF inh, GRIN3A LBD mod, UBC13 inh)
C#CCOCCOCCOCCNc1nc(N2CCN(C(=O)Cn3cc(CCCCN)nn3)CC2)nc(N2CCN(C(=O)Cn3cc(CC(C)O)nn3)CC2)n1 (configuration not stated)	none
CC(=O)Nc1c(I)c(NC(C)=O)c(I)c(C(=O)O)c1I	GRIN3A LBD mod 12.9!
COc1ccc(/C=C2/CCc3ccccc3C2=O)cc1OC	GRIN3A LBD mod 10
O=C(O)/C(CC(=O)c1ccc(Cl)cc1)=N/Nc1ccc([N+](=O)[O-])cc1[N+](=O)[O-]	GRIN3A LBD mod 21
Nc1ccc(C(=O)N/N=C/c2c[nH]c3ccccc23)cc1	GRIN3A LBD mod 21.5
O=C1N/C(=N\S(=O)(=O)c2ccccc2)S/C1=C\c1cc([N+](=O)[O-])ccc1O	GRIN3A LBD mod 14
CCOc1ccc(C2C=C(c3ccc(F)cc3)Nc3ncnn32)cc1 (configuration not stated)	none
Cc1nonc1NC(=O)CSc1nc(C23CC4CC(CC(C4)C2)C3)nc2ccccc12	GRIN3A LBD mod 18
COCCNC(=S)N(C)[C@H]1C[C@H]2c3[nH]c4c(-c5ccc6c(c5)OCO6)cccc4c3CCN2C[C@H]1[C@H](C)O	none (no result: SUMO HTRF inh, GRIN3A LBD mod, UBC13 inh)
O=C(COC(=O)/C=C/c1cc(Br)ccc1F)Nc1ccc2[nH]c(=O)[nH]c2c1	GRIN3A LBD mod 10 (no result: SUMO HTRF inh)
Cc1ncc(CO)c(/C=N/Nc2ccc(C(F)(F)F)cn2)c1O	GRIN3A LBD mod 27
CC(C)Nc1nc(Cl)nc(NCCOc2ccccc2)n1	none
CCCCOc1ccc(/C=C/C(=O)Nc2ccc(C(N)=O)cc2)cc1	SUMO HTRF inh 51, GRIN3A LBD mod 22
COC(=O)c1ccc(NC(=O)Nc2ccc(F)cc2)cc1	GRIN3A LBD mod 18
COC(=O)[C@]12C[C@H](CC(=O)NCCCN3CCCC3=O)C(=O)N(Cc3ccc(Cl)cc3Cl)C1=C[C@H](C1CCCC1)O[C@@H]2C	none (no result: SUMO HTRF inh, GRIN3A LBD mod, UBC13 inh)
Oc1c(/C=N/c2ccccn2)sc2ccccc12	none
CCOC(=O)/C(=N\Nc1ccccc1)c1csc(Nc2ccc(C)cc2)n1	GRIN3A LBD mod 25
N#C/C(=C/c1ccc(CNC(=O)C(=O)Nc2cc(Cl)cc(Cl)c2)o1)C(=O)NCc1cccnc1	GRIN3A LBD mod 12
COc1ccc(NS(=O)(=O)c2ccc(O)c(NC(=O)c3cc4c(C)nn(-c5ccc(F)cc5)c4s3)c2)cc1	SUMO HTRF inh 81.8, GRIN3A LBD mod 30.6 (no result: HGIII-sPLA2 inh)
CC(=O)N1CCN(c2ccc(NC(=S)NC(=O)c3ccc(C)c([N+](=O)[O-])c3)cc2)CC1	none
COc1ccc(CN2C(=O)CN(S(C)(=O)=O)CC2(C)c2nnnn2C2CCCCC2)cc1 (configuration not stated)	none (no result: SUMO HTRF inh, GRIN3A LBD mod, UBC13 inh)
Nn1cnnc1N/N=C\c1ccc(-c2ccccc2[N+](=O)[O-])o1	SUMO HTRF inh 98.5 (no result: UBC13 inh)
CC(C)CN1C(=O)C[C@]2(C(=O)N(C)c3ccc(NC(=O)C(C)(C)C)cc32)C1c1ccccc1 (some centres not stated)	none (no result: SUMO HTRF inh, GRIN3A LBD mod, UBC13 inh)
CCC(C)N(C(C)CC)S(=O)(=O)c1ccc2[nH]c(=O)oc2c1 (configuration not stated)	none (no result: SUMO HTRF inh, GRIN3A LBD mod, UBC13 inh)
CCCC1CCC2(CC1)CCC2OC(=S)Nc1ccccc1C(F)(F)F (configuration not stated)	none (no result: SUMO HTRF inh, GRIN3A LBD mod, UBC13 inh)
O=c1oc(-c2ccc(O)c(O)c2)cc2cc(O)cc(O)c12	GRIN3A LBD mod 19.9 (no result: SUMO HTRF inh)
CC(=O)c1sc2nc(-c3ccco3)ccc2c1N	SUMO HTRF inh 70.3
O=C(O)c1ccc(CSc2nc(-c3ccccc3)cc(C(F)(F)F)n2)cc1	none
COC(=O)C1CN(Cc2cn(Cc3ccc(Cl)cc3)nn2)CCS(=O)(=O)N1Cc1ccc(F)cc1 (configuration not stated)	none (no result: SUMO HTRF inh, GRIN3A LBD mod, UBC13 inh)
COc1ccc(Cn2ccc3ccc(-c4ccc5ccn(C(=O)C6CCC6)c5c4)cc32)cc1	none (no result: SUMO HTRF inh, GRIN3A LBD mod, UBC13 inh)
CC(=O)NC(c1ccc(Cl)cc1)c1ccc2cccnc2c1O (configuration not stated)	none (no result: SUMO HTRF inh, UBC13 inh)
COC(=O)c1ccc(NC(=O)Nc2ccc3c(c2)OCO3)cc1	GRIN3A LBD mod 24
COc1ccc(NS(=O)(=O)c2ccc(NC(=O)CCNS(=O)(=O)c3ccc(C)cc3)cc2)cc1	GRIN3A LBD mod 10
O=C(CSc1nnc(-c2ccccc2)n1-c1ccc(Cl)cc1)c1ccccc1Br	none (no result: SUMO HTRF inh, GRIN3A LBD mod, UBC13 inh)
COc1ccc(NC(=O)CSc2nc(C)cc(=O)[nH]2)cc1OC	none (no result: SUMO HTRF inh, GRIN3A LBD mod, UBC13 inh)
Cn1c(SCC2CCC2)nnc1-c1ccco1	none (no result: SUMO HTRF inh, GRIN3A LBD mod, UBC13 inh)
COc1cc2c(cc1NC(=O)/C=C/c1cc(OC)c(OC)c(OC)c1)oc1ccccc12	GRIN3A LBD mod 27
Cc1ccc(S(=O)(=O)/N=C2/NC(=O)/C(=C\c3cc(Br)cc(Br)c3O)S2)cc1	SUMO HTRF inh 62 (no result: HGIII-sPLA2 inh)
COC(=O)[C@]12C[C@H](CC(=O)NCc3cccc4ccccc34)C(=O)N(Cc3cccc4ccccc34)C1=C[C@H](C1CCCC1)O[C@@H]2C	none (no result: SUMO HTRF inh, GRIN3A LBD mod, UBC13 inh)
Cc1ccc(C)c(N2CCN(C(=O)CCc3nc(-c4cccc(F)c4)no3)CC2)c1	GRIN3A LBD mod 20 (no result: SUMO HTRF inh, UBC13 inh)
Cc1cc(-c2nc3cc(F)ccc3s2)ccc1N	GRIN3A LBD mod 13.0 (no result: SUMO HTRF inh, UBC13 inh)
CCn1c(=Nc2ccc(N3CCOCC3)cc2)ccc2ccccc21	GRIN3A LBD mod 13.6
